Experimental data reported in PubChem BioAssay.
Inconclusive results are not listed. Calls of active or inactive are those of the source. Unless noted, the limit is not given here; nearly all actives have AC50 up to about 26 µM.

system: not listed separately; experiment: differential killing of epithelial or mesenchymal cells, primary screen, imaging, PC-3E GFP, TEM4-18 mCherry, co-culture (AID 1345086); details: imaging cell counts, measured here: epithelial PC-3E GFP cell survival, at 1 µM;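 also: cells exposed to compound for 72 h before imaging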

SMILES | normalised cell number
CNCCC(Oc1ccc(C(F)(F)F)cc1)c1ccccc1 (stereo not given) | 1.16
COc1ccc(/C=C/C(=O)Nc2ccccc2C(=O)O)cc1OC | 1.21
COC(=O)[C@H](c1ccccc1Cl)N1CCc2sccc2C1 | 1.15
CC(C)NCC(O)COc1cccc2ccccc12 (stereo not given) | 0.94
O=[N+]([O-])c1cccc2cn[nH]c12 | 1.44
CS(=O)(=O)c1ccc(C2=C(c3ccccc3)C(=O)OC2)cc1 | 0.93
Cc1occc(=O)c1O | 1.16
CN(C)c1nc(N(C)C)nc(N(C)C)n1 | 0.98
COc1ccc(-c2cc(=O)c3c(OC)c(OC)c(OC)c(OC)c3o2)cc1OC | 0.98
C[N+]1(C)CCCC(OC(=O)C(O)(c2ccccc2)c2ccccc2)C1 (stereo not given) | 1.31
CC1=C(/C=C/C(C)=C/C=C/C(C)=C\C(=O)O)C(C)(C)CCC1 | 0.91
CCc1ccc(CCOc2ccc(CC3SC(=O)NC3=O)cc2)nc1 (stereo not given) | 1.18
CC(C(=O)O)c1ccc(-c2ccccc2)c(F)c1 (stereo not given) | 1.07
CC[C@H]1OC(=O)[C@H](C)[C@@H](O[C@H]2C[C@@](C)(OC)[C@@H](O)[C@H](C)O2)[C@H](C)[C@@H](O[C@@H]2O[C@H](C)C[C@H](N(C)C)[C@H]2O)[C@](C)(OC)C[C@@H](C)C(=O)[C@H](C)[C@@H](O)[C@]1(C)O | 1.39
C[C@H]1COc2c(N3CCN(C)CC3)c(F)cc3c(=O)c(C(=O)O)cn1c23 | 1.12
CC(C)NCC(O)COc1ccc(CC(N)=O)cc1 (stereo not given) | 1.11
Cc1cccc(C)c1NC(=O)C1CCCCN1C (stereo not given) | 1.19
CCCCC(=O)N(Cc1ccc(-c2ccccc2-c2nn[nH]n2)cc1)[C@H](C(=O)O)C(C)C | 1.14
Nc1ncnc2c1ncn2[C@@H]1O[C@H](CO)[C@@H](O)[C@@H]1O | 0.99

same assay, conditions: imaging cell counts, measured here: mesenchymal TEM4-18 mCherry cell survival, at 1 µM

SMILES | normalised cell number
CNCCC(Oc1ccc(C(F)(F)F)cc1)c1ccccc1 (stereo not given) | 1.15
COc1ccc(/C=C/C(=O)Nc2ccccc2C(=O)O)cc1OC | 0.98
COC(=O)[C@H](c1ccccc1Cl)N1CCc2sccc2C1 | 1.36
CC(C)NCC(O)COc1cccc2ccccc12 (stereo not given) | 1.31
O=[N+]([O-])c1cccc2cn[nH]c12 | 1.13
CS(=O)(=O)c1ccc(C2=C(c3ccccc3)C(=O)OC2)cc1 | 0.92
Cc1occc(=O)c1O | 1.05
CN(C)c1nc(N(C)C)nc(N(C)C)n1 | 1.08
COc1ccc(-c2cc(=O)c3c(OC)c(OC)c(OC)c(OC)c3o2)cc1OC | 1.13
C[N+]1(C)CCCC(OC(=O)C(O)(c2ccccc2)c2ccccc2)C1 (stereo not given) | 1.37
CC1=C(/C=C/C(C)=C/C=C/C(C)=C\C(=O)O)C(C)(C)CCC1 | 1.18
CCc1ccc(CCOc2ccc(CC3SC(=O)NC3=O)cc2)nc1 (stereo not given) | 1.27
CC(C(=O)O)c1ccc(-c2ccccc2)c(F)c1 (stereo not given) | 1.18
CC[C@H]1OC(=O)[C@H](C)[C@@H](O[C@H]2C[C@@](C)(OC)[C@@H](O)[C@H](C)O2)[C@H](C)[C@@H](O[C@@H]2O[C@H](C)C[C@H](N(C)C)[C@H]2O)[C@](C)(OC)C[C@@H](C)C(=O)[C@H](C)[C@@H](O)[C@]1(C)O | 1.04
C[C@H]1COc2c(N3CCN(C)CC3)c(F)cc3c(=O)c(C(=O)O)cn1c23 | 1.13
CC(C)NCC(O)COc1ccc(CC(N)=O)cc1 (stereo not given) | 1.09
Cc1cccc(C)c1NC(=O)C1CCCCN1C (stereo not given) | 1.44
CCCCC(=O)N(Cc1ccc(-c2ccccc2-c2nn[nH]n2)cc1)[C@H](C(=O)O)C(C)C | 1.3
Nc1ncnc2c1ncn2[C@@H]1O[C@H](CO)[C@@H](O)[C@@H]1O | 0.95

system: Aerobactin synthetase IucA (Klebsiella pneumoniae); experiment: IucA aerobactin synthetase inhibitors, biochemical, Tocris library, absorbance (AID 1345561; call rule not given here;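 also: 100% = enzyme without compound and 0% = no enzyme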); details: purified IucA enzyme assay, absorbance (OD) read-out; stronger effect = lower value;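 tested at 8 µM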

SMILES | remaining activity
CNCCC(Oc1ccc(C(F)(F)F)cc1)c1ccccc1 (stereo not given) | 124% (inactive)
COc1ccc(/C=C/C(=O)Nc2ccccc2C(=O)O)cc1OC | 119% (inactive)
CC(C)NCC(O)COc1cccc2ccccc12 (stereo not given) | 97.5% (inactive)
O=[N+]([O-])c1cccc2cn[nH]c12 | 107% (inactive)
CC(C(=O)O)c1ccc(-c2ccccc2)c(F)c1 (stereo not given) | 123% (inactive)
CC(C)NCC(O)COc1ccc(CC(N)=O)cc1 (stereo not given) | 121% (inactive)

system: not listed separately; experiment: growth inhibition of DIPG glioma cells, dose response, cell-based, SU-DIPG-XVII, MIPE5.0, CellTiter-Glo, qHTS (AID 1347060); details: SU-DIPG-XVII viability, CellTiter-Glo ATP luminescence

SMILES | outcome
COc1ccc(/C=C/C(=O)Nc2ccccc2C(=O)O)cc1OC | inactive
COC(=O)[C@H](c1ccccc1Cl)N1CCc2sccc2C1 | inactive
CS(=O)(=O)c1ccc(C2=C(c3ccccc3)C(=O)OC2)cc1 | inactive
CN(C)c1nc(N(C)C)nc(N(C)C)n1 | inactive
CCc1ccc(CCOc2ccc(CC3SC(=O)NC3=O)cc2)nc1 (stereo not given) | inactive
C[C@H]1COc2c(N3CCN(C)CC3)c(F)cc3c(=O)c(C(=O)O)cn1c23 | inactive
Nc1ncnc2c1ncn2[C@@H]1O[C@H](CO)[C@@H](O)[C@@H]1O | inactive

system: not listed separately; experiment: growth inhibition of DIPG glioma cells, dose response, cell-based, SU-DIPG-XIII, MIPE4.0, CellTiter-Glo, qHTS (AID 1347061; cut-off not given, nearly all actives have AC50 up to about 37 µM;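 also: cells exposed to compound for 48 hours before readout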); details: SU-DIPG-XIII viability, CellTiter-Glo ATP luminescence

SMILES | outcome | AC50
COc1ccc(/C=C/C(=O)Nc2ccccc2C(=O)O)cc1OC | inactive | –
CS(=O)(=O)c1ccc(C2=C(c3ccccc3)C(=O)OC2)cc1 | inactive | –
CC(C(=O)O)c1ccc(-c2ccccc2)c(F)c1 (stereo not given) | – | 16.6 µM (active)
C[C@H]1COc2c(N3CCN(C)CC3)c(F)cc3c(=O)c(C(=O)O)cn1c23 | inactive | –
